Source: publication PMC11062922 (Nature Chemical Biology, 2023)

Assays:
Design in all cases: species or system human, MV4-11 + K-562 + COLO205 + SK-N-BE2 + OVCAR-8
PHKG2 = conditions: read-out: apparent Kd; compound concentrations: 100 nM and 1000 nM (sheet 'Samples'), CATDS: 8.5402919050668602E-3; n = 1
PRKACA = conditions: read-out: apparent Kd; compound concentrations: 100 nM and 1000 nM (sheet 'Samples'), CATDS: 7.7130843989671599E-3; n = 1
TESK2 = conditions: read-out: apparent Kd; compound concentrations:100 nM and 1000 nM (sheet 'Samples'); n = 1
MAP3K5 = conditions: read-out: apparent Kd; compound concentrations: 100 nM and 1000 nM (sheet 'Samples'), CATDS: 5.5720140806326597E-2; n = 1
RAF1 = conditions: read-out: apparent Kd; compound concentrations: 100 nM and 1000 nM (sheet 'Samples'), CATDS: 0.155550656381887; n = 1
NCL = conditions: read-out: apparent Kd; compound concentrations: 100 nM and 1000 nM (sheet 'Samples'), CATDS: 1.71627638164802E-2; n = 1
PRKCZ = conditions: read-out: apparent Kd; compound concentrations: 100 nM and 1000 nM (sheet 'Samples'), CATDS: 1.7514325716089001E-2; n = 1
NEK1 = conditions: read-out: apparent Kd; compound concentrations: 100 nM and 1000 nM (sheet 'Samples'), CATDS: 0.147931725525974; n = 1
CLK3 = conditions: read-out: apparent Kd; compound concentrations: 100 nM and 1000 nM (sheet 'Samples'), CATDS: 1.8485003347971998E-2; n = 1
NTRK1 = conditions: read-out: apparent Kd; compound concentrations: 100 nM and 1000 nM (sheet 'Samples'), CATDS: 1.31353956305182E-2; n = 1
RPS6KA1 = conditions: read-out: apparent Kd; compound concentrations: 100 nM and 1000 nM (sheet 'Samples'), CATDS: 1.0541415060752299E-2; n = 1
NEK9 = conditions: read-out: apparent Kd; compound concentrations: 100 nM and 1000 nM (sheet 'Samples'), CATDS: 2.1458730065113701E-2; n = 1
FES = conditions: read-out: apparent Kd; compound concentrations: 100 nM and 1000 nM (sheet 'Samples'), CATDS: 3.8230279183827799E-2; n = 1
PI4KB = conditions: read-out: apparent Kd; compound concentrations: 100 nM and 1000 nM (sheet 'Samples'), CATDS: 0.18067625739165599; n = 1
PIK3C2B = conditions: read-out: apparent Kd; compound concentrations: 100 nM and 1000 nM (sheet 'Samples'), CATDS: 3.01337612448444E-2; n = 1
MAPK3 = conditions: read-out: apparent Kd; compound concentrations:100 nM and 1000 nM (sheet 'Samples'); n = 1
MAP2K3 = conditions: read-out: apparent Kd; compound concentrations:100 nM and 1000 nM (sheet 'Samples'); n = 1
PIK3CB = conditions: read-out: apparent Kd; compound concentrations:100 nM and 1000 nM (sheet 'Samples'); n = 1
SLC25A5 = conditions: read-out: apparent Kd; compound concentrations:100 nM and 1000 nM (sheet 'Samples'); n = 1
IARS = conditions: read-out: apparent Kd; compound concentrations: 100 nM and 1000 nM (sheet 'Samples'), CATDS: 0.121118103418118; n = 1

SMILES: O=C1N=C(NCc2cccs2)SC1Cc1ccc2ncccc2c1 (centres unmarked) [RO4629078-000]
- potency estimated from few doses (PHKG2): 1040 nM
- potency estimated from few doses (PRKACA): 1470 nM

SMILES: CCn1cc(-c2ccnc3[nH]c(-c4cccc(CN(C)C)c4)cc23)c(-c2ccc(NC(=O)N(C)C)cc2)n1 [GSK1070916]
- potency estimated from few doses (TESK2): 1310 nM

SMILES: CNC1=NC(=O)/C(=C/c2ccc3ncccc3c2)S1 [RO4595949-000]
- potency estimated from few doses (MAP3K5): 1240 nM

SMILES: CCc1nc(-c2cccc(N(C)S(=O)(=O)c3ccccc3)c2)c(-c2ccnc(Nc3ccc(N4CCN(C(C)=O)CC4)nc3)n2)s1 [GSK1645895A]
- potency estimated from few doses (RAF1): 1420 nM

SMILES: Cl.Cl.Cl.c1ccc(Oc2ccc(Nc3ccnc4cc(-c5ccc(CN6CCNCC6)o5)ccc34)cc2)nc1.c1ccc(Oc2ccc(Nc3ccnc4cc(-c5ccc(CN6CCNCC6)o5)ccc34)cc2)nc1 [GW567142A]
- potency estimated from few doses (NCL): 1970 nM
- potency estimated from few doses (PRKCZ): 1820 nM

SMILES: COc1cc(Nc2nccc(N3CCC(NC(=O)c4cccc(C#N)c4)C3)n2)cc(OC)c1OC (centres unmarked) [GSK1379751A]
- potency estimated from few doses (NEK1): 1860 nM

SMILES: CNC(=O)c1ccccc1Nc1nc(Nc2cccc(CS(C)(=O)=O)c2)ncc1C.O=CO [GSK1520489A]
- potency estimated from few doses (CLK3): 167 nM
- potency estimated from few doses (NTRK1): 438 nM
- potency estimated from few doses (RPS6KA1): 1010 nM

SMILES: CC(C)c1nc(-c2cccc(NS(=O)(=O)c3c(F)cccc3F)c2F)c(-c2ccnc(Nc3ccc(N4CCOCC4)nc3)n2)s1 [GSK2008607A]
- potency estimated from few doses (NEK9): 1100 nM

SMILES: CN1CCN(Cc2ccc(NC(=O)Nc3ccc(N(C)c4ccnc(Nc5ccc(CS(C)(=O)=O)cc5)n4)cc3)cc2)CC1.Cl [GW827654A]
- potency estimated from few doses (FES): 1230 nM

SMILES: CS(=O)(=O)c1ccc(-c2cnc(N)c(C(=O)Nc3ccccc3)n2)cc1 [VE-821]
- potency estimated from few doses (PI4KB): 812 nM

SMILES: O=S(=O)(CCOCc1ccc(-c2ccc3ncnc(Nc4ccc(OCc5cccc(F)c5)c(Cl)c4)c3c2)o1)c1ccccc1 [GW615311X]
- potency estimated from few doses (PIK3C2B): 1160 nM

SMILES: N#Cc1cccc(Nc2nccc(-c3cnn4ncccc34)n2)c1 [GW778894X]
- potency estimated from few doses (MAPK3): 975 nM

SMILES: Nc1nc(N)c2nc(-c3ccccc3)[nH]c2n1 [SKF-12778]
- potency estimated from few doses (MAP2K3): 2020 nM
- potency estimated from few doses (PIK3CB): 790 nM
- potency estimated from few doses (SLC25A5): 1960 nM

SMILES: CS(=O)(=O)c1ccc(-c2nc3n(c2-c2ccncc2)CCC3)cc1 [SKF-105942]
- potency estimated from few doses (IARS): 1900 nM
